Source: PubChem BioAssay (NCATS)
“And” between values parts separate entries of the source, which are not always exact repeats. Equal values may be shown once. Inconclusive results are not listed. The source holds several records for some structures; these can differ, active in one and inactive in another. The source made the active and inactive calls. Unless noted, calls come from the whole dose curve; as a rule, active = well fitted curve in either direction with a large enough effect (not every such curve was filed as active); inconclusive = small, poorly fitted or top-dose-only effect, or another doubt; inactive = flat fitted curve, though single readings scatter.

Experiments:
[1] = AP1 Signaling Pathway (AID 357); conditions: ME-180 AP-1-bla reporter, EGF-induced, beta-lactamase ratio, 5 h; note: % is set by controls: 0 for no effect and ±100 for the full control effect
Method in brief: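 AP-1-bla ME-180 cells with beta-lactamase reporter under AP-1 response element, stimulated with EC50 EGF; compounds titrated, 5 hours at 37 degrees Celsius. CCF4 read at 460/530 nm ratio; positive and negative modulators judged by AC50.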

[2] = biological target: Cytochrome P450 1A2 (Homo sapiens) (UniProt P05177); experiment: p450-cyp1a2 (AID 410; calls by dose curve; note: potency is the fitted concentration of half-maximal effect;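 for activity change, negative = inhibition: -100% = full effect of reference inhibitor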)
Method in brief: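 20nM CYP1A2, 100uM Luciferin-ME (=Km), 100mM KPO4; cpd 10 min RT; +NADPH regen, 60 min RT; stop/detect 20 min; luminescence. Normalized to furafylline 57 uM = full inhibition.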

[3] = NFAT Signaling Pathway (AID 444); conditions: Jurkat NFAT-bla M1, carbachol, beta-lactamase ratio, 5 h;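 note: carbachol stimulus at about its EC50 of 1 µM final; % is set by controls: 0 for no effect and ±100 for the full control effect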
Method in brief: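 Jurkat cells with NFAT-driven β-lactamase reporter and co-expressed M1 receptor, stimulated with carbachol (final 1 uM, ~EC50), compound titration, 5 h at 37 °C. CCF4 loaded 1 h at RT; 460/530 nm ratio gave %activity and AC50.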

[4] = Stat Signaling Pathway (AID 446); conditions: ME-180 (cervical carcinoma) SIE beta-lactamase reporter, IL-6 stimulated, 5 h;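 note: ME-180 cervical cancer cells given 40 pM IL-6 alongside compound; SIE-controlled beta-lactamase reporter measured as 460/530 nm FRET emission ratio; % is set by controls: 0 for no effect and ±100 for the full control effect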
Method in brief: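 FRET read-out (405 nm excitation, 460/530 nm emission) of a beta-lactamase reporter under a STAT-inducible element in ME-180 cervical carcinoma cells. Cells with compound receive 40 pM IL-6 for 5 h. Values are normalised to AC90 stimulation and AC90 JAK-inhibitor controls.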

[5] = biological target: Glucocorticoid receptor (Homo sapiens) (UniProt P04150); experiment: GR-EFC Redistribution (AID 451; calls by dose curve; note: potency is the fitted concentration of half-maximal effect); conditions: CHO-K1 GR-EFC translocation, beta-gal luminescence, 2 h
Method in brief: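 CHO-K1 cells expressing nuclear EA and GR-ED fragments of b-gal; compounds titrated up to 46 uM final, 2 h at 37 C. GR nuclear translocation read as complemented b-gal luminescence after 1 h RT detection.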

[6] = biological target: Glucocorticoid receptor (Homo sapiens) (UniProt P04150); experiment: GR-GFP Redistribution (AID 450;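 active = compounds whose dose series gives a full or clear partial fitted curve of increased nuclear translocation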; note: potency is the fitted concentration of half-maximal effect); conditions: U2OS GR-GFP nuclear translocation, laser cytometry, 2 h
[7] = biological target: Mitogen-activated protein kinase 10 (Mus musculus) (UniProt Q61831); experiment: JNK3 AlphaScreen Assay (AID 530);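 note: kinase came from lysate of stimulated human HepG2 cells; signal reports phosphorylation of biotinylated GST-cJun 1-79 at Ser73 with 10 µM ATP; % is set by controls: 0 for no effect and ±100 for the full control effect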
Method in brief: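 HepG2 lysate (IL-1b/TNFa pre-activated) + biotin-GST-cJun 1-79 + anti-pSer73 cJun; cpd titration, 15 min RT; ATP 10 uM start; Tris pH 7.6, MgCl2, DTT, vanadate; beads in EDTA buffer; AlphaScreen.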

[8] = biological target: Lysosomal acid glucosylceramidase (Homo sapiens) (UniProt P04062); experiment: Glucocerebrosidase-p2 (AID 348; in the data active = potency below about 10 µM; note: potency is the fitted concentration of half-maximal effect); conditions: purified GBA, blue fluorogenic substrate, 40 min
Method in brief: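 Normal human glucocerebrosidase (0.2 nM) with blue fluorogenic substrate (80 uM final) in citrate/phosphate pH 5.9 with 10mM sodium taurocholate, 0.01% tween-20; 40 min RT, NaOH/glycine stop; fluorescence Ex 365/Em 440; AC50 from a titration from 0.6 nM upwards.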

[9] = at 38 µM (top of the series) unless noted

Sequence of Cytochrome P450 1A2 (Homo sapiens) (P05177 whole entry, looked up): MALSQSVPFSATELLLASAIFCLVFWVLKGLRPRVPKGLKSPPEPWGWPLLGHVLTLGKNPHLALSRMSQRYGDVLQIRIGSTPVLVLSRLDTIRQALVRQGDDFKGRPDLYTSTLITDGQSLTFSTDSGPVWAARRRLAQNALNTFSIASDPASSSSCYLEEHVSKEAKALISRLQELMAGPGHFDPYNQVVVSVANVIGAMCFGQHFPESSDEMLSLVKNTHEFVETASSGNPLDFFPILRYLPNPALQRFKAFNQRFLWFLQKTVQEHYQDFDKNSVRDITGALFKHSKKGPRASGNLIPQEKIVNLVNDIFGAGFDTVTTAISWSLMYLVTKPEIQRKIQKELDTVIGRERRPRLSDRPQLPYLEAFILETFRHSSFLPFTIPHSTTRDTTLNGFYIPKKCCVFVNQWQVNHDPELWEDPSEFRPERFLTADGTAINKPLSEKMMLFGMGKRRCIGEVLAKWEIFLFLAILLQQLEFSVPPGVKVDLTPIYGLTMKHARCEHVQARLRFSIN
Sequence of Glucocorticoid receptor (Homo sapiens) (P04150 whole entry, looked up, the tested form may be a part): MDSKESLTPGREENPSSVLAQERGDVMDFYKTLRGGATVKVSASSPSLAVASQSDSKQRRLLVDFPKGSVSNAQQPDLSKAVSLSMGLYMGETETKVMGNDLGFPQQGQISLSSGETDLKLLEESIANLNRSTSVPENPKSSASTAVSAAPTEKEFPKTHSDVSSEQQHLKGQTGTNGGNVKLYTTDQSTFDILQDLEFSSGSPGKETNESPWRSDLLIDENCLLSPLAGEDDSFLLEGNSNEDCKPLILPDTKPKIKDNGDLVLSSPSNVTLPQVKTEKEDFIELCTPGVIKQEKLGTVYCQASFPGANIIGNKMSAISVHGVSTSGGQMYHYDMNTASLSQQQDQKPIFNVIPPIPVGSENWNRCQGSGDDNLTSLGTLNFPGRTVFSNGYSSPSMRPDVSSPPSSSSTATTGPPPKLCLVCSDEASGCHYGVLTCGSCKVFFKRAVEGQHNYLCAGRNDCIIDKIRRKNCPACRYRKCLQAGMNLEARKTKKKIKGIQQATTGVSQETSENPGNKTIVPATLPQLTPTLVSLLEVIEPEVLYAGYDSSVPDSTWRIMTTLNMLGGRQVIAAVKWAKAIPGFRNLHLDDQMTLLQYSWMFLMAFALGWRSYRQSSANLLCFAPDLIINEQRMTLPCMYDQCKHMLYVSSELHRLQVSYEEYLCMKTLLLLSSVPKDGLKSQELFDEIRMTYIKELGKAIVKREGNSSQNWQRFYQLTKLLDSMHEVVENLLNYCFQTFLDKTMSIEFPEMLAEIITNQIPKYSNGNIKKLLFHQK
Sequence of Lysosomal acid glucosylceramidase (Homo sapiens) (P04062 whole entry, looked up): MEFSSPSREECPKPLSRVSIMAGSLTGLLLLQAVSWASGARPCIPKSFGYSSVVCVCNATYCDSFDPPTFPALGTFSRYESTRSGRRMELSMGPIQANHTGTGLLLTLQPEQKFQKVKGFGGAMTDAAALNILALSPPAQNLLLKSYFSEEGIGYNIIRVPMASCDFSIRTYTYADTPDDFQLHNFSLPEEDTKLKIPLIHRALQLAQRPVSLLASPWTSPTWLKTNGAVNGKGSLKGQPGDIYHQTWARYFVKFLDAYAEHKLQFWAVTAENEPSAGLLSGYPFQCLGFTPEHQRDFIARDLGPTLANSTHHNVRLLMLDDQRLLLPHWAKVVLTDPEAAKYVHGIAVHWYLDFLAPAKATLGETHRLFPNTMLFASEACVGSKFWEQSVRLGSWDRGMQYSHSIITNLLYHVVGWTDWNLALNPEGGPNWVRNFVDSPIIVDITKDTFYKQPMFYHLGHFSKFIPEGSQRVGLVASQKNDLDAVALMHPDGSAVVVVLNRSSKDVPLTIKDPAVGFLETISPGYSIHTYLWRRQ

Question: Which activity change, negative = inhibition [1, 9] does the source give for `CCCn1c(=O)c2c(ncn2C)n(CCC)c1=O` here?
Answer: 2.31% (inactive)

Question: What about the Potency [2] of the same compound?
Answer: 7.94 µM (active)

Question: And the activity change, negative = inhibition [3, 9]?
Answer: 0.366% (inactive)

Question: What about the activity, negative = inhibition [4, 9] of the same compound?
Answer: 28.8% (inactive)

Question: And the Potency [5]?
Answer: > 46 µM (inactive)

Question: What does the source list for `Cn1ccnc1`?
Answer: activity change, negative = inhibition [1, 9]: -6.19% (inactive); Potency [2]: inactive; activity change, negative = inhibition [3, 9]: -1.47% (inactive); activity, negative = inhibition [4, 9]: 8.3% (inactive); Potency [6]: > 46 µM (inactive); Potency [5]: > 46 µM (inactive); outcome [7]: inactive

Question: Which activity change, negative = inhibition [1, 9] does the source give for `CCC(=O)N1CCN(C(=O)c2ccccc2)CC1` here?
Answer: -5.7% (inactive)

Question: And the Potency [2]?
Answer: inactive

Question: What about the activity change, negative = inhibition [3, 9] of the same compound?
Answer: 3.73% (inactive)

Question: What about the activity, negative = inhibition [4, 9] of the same compound?
Answer: 2.58% (inactive)

Question: And the Potency [6]?
Answer: > 46 µM (inactive)

Question: What about the Potency [5] of the same compound?
Answer: > 46 µM (inactive)

Question: And the outcome [7]?
Answer: inactive

Question: With `O=C1Cc2c([nH]c3ccc(Br)cc23)-c2ccccc2N1` as the compound, how does the activity change, negative = inhibition [1, 9] read?
Answer: -104% (active)

Question: What about the Potency [2] of the same compound?
Answer: 1.26 µM (active) and 158 nM (active)

Question: And the activity change, negative = inhibition [3, 9]?
Answer: -74.4% (active)

Question: What about the activity, negative = inhibition [4, 9] of the same compound?
Answer: -29.2% (active)

Question: And the Potency [6]?
Answer: > 46 µM (inactive)

Question: What about the Potency [5] of the same compound?
Answer: > 46 µM (inactive)

Question: And the outcome [7]?
Answer: inactive

Question: For `C[C@H](NC(=O)/C(C#N)=C/c1ccc(O)c(O)c1)c1ccccc1`, which activity change, negative = inhibition [1, 9] is on record?
Answer: -18.9% (inactive) and -19.7% (inactive)

Question: And the Potency [2]?
Answer: 31.6 µM (active) and 15.8 µM (active)

Question: And the activity change, negative = inhibition [3, 9]?
Answer: -20.6% (inactive) and -13.5% (inactive)

Question: And the activity, negative = inhibition [4, 9]?
Answer: -15.4% (inactive)

Question: And the Potency [6]?
Answer: > 46 µM (inactive)

Question: And the Potency [5]?
Answer: > 46 µM (inactive)

Question: For `CCN1C(=O)C=CC1=O`, which activity change, negative = inhibition [1, 9] is on record?
Answer: -2.69% (inactive)

Question: What about the Potency [2] of the same compound?
Answer: inactive

Question: What about the activity change, negative = inhibition [3, 9] of the same compound?
Answer: 4.62% (inactive)

Question: And the activity, negative = inhibition [4, 9]?
Answer: -6.29% (inactive)

Question: What about the Potency [5] of the same compound?
Answer: > 46 µM (inactive)

Question: Which activity change, negative = inhibition [1, 9] does the source give for `COc1ccc2c(c1)c(CC(=O)O)c(C)n2C(=O)c1ccccc1` here?
Answer: 1.55% (inactive)

Question: And the Potency [2]?
Answer: 12.6 µM (active)

Question: What about the activity change, negative = inhibition [3, 9] of the same compound?
Answer: -0.217% (inactive)

Question: What about the activity, negative = inhibition [4, 9] of the same compound?
Answer: -19% (inactive)

Question: What about the Potency [6] of the same compound?
Answer: > 46 µM (inactive)

Question: What about the Potency [5] of the same compound?
Answer: > 46 µM (inactive)

Question: And the outcome [7]?
Answer: inactive

Question: With `Nc1nc2ccc(Cl)cc2c2nc(-c3ccco3)nn12` as the compound, how does the activity change, negative = inhibition [1, 9] read?
Answer: -6.92% (inactive)

Question: What about the Potency [2] of the same compound?
Answer: 631 nM (active) and 63.1 nM (active)

Question: What about the activity change, negative = inhibition [3, 9] of the same compound?
Answer: 19.6% (inactive)

Question: What about the activity, negative = inhibition [4, 9] of the same compound?
Answer: 3.22% (inactive)

Question: And the Potency [6]?
Answer: > 46 µM (inactive)

Question: And the Potency [5]?
Answer: > 46 µM (inactive)

Question: And the outcome [7]?
Answer: inactive

Question: Which results are given for `O=c1[nH]c(=S)[nH]c(-c2ccccc2)c1Cc1c(O)ccc2ccccc12`?
Answer: Potency [8]: > 11.4 µM (inactive); activity change, negative = inhibition [1, 9]: -11.2% [at 7.69 µM] (inactive); Potency [2]: 1 µM (active); activity, negative = inhibition [4, 9]: -12.5% [at 7.69 µM] (inactive); Potency [6]: > 46 µM (inactive); Potency [5]: > 9.22 µM (inactive); activity change, negative = inhibition [7]: 0.827% [at 11.4 µM] (inactive)

Question: For `O=C(O)c1cc2cc(F)ccc2[nH]1`, which activity change, negative = inhibition ([1]; at 17.2 µM (top of the series)) is on record?
Answer: 14.4% (inactive)

Question: What about the activity change, negative = inhibition ([1]; at 38 µM (top of the series)) of the same compound?
Answer: 0.264% (inactive)

Question: And the Potency [2]?
Answer: inactive

Question: What about the activity change, negative = inhibition ([3]; at 17.2 µM (top of the series)) of the same compound?
Answer: -6.32% (inactive)

Question: And the activity change, negative = inhibition ([3]; at 38 µM (top of the series))?
Answer: -3.11% (inactive)

Question: And the activity, negative = inhibition [4, 9]?
Answer: -0.809% [at 17.2 µM] (inactive)

Question: And the Potency [6]?
Answer: > 46 µM (inactive) and > 20.6 µM (inactive)

Question: What about the Potency [5] of the same compound?
Answer: > 46 µM (inactive)

Question: What about the outcome [7] of the same compound?
Answer: inactive

Question: Which results are given for `O=[N+]([O-])c1cccc2cn[nH]c12`?
Answer: activity change, negative = inhibition ([1]; at 17.2 µM (top of the series)): -15.6% (inactive); activity change, negative = inhibition ([1]; at 38 µM (top of the series)): 0.682% (inactive); Potency [2]: 12.6 µM (active) and 2.51 µM (active); activity change, negative = inhibition ([3]; at 17.2 µM (top of the series)): -4.2% (inactive); activity change, negative = inhibition ([3]; at 38 µM (top of the series)): -7.34% (inactive); activity, negative = inhibition ([4]; at 17.2 µM (top of the series)): -4.16% (inactive); activity, negative = inhibition ([4]; at 38 µM (top of the series)): -5.67% (inactive); Potency [6]: > 46 µM (inactive) and > 20.6 µM (inactive); Potency [5]: > 46 µM (inactive); outcome [7]: inactive

Question: Which results are given for `COCc1nc2c([nH]1)c(=O)n(C)c(=O)n2CC(C)C`?
Answer: activity change, negative = inhibition [1, 9]: 1.03% (inactive); Potency [2]: 12.6 µM (active); activity change, negative = inhibition [3, 9]: 9.41% (inactive); activity, negative = inhibition [4, 9]: -22% (inactive); Potency [6]: > 46 µM (inactive); Potency [5]: > 46 µM (inactive); outcome [7]: inactive

Question: For `CC(C)(CO)Cc1cc(C(C)(C)C)c(O)c(C(C)(C)C)c1`, which activity change, negative = inhibition [1, 9] is on record?
Answer: 4.82% (inactive)

Question: And the Potency [2]?
Answer: 31.6 µM (active) and 25.1 µM (active)

Question: And the activity change, negative = inhibition [3, 9]?
Answer: -10.6% (inactive)

Question: What about the activity, negative = inhibition [4, 9] of the same compound?
Answer: -24.1% (inactive)

Question: What about the Potency [6] of the same compound?
Answer: > 46 µM (inactive)

Question: What about the Potency [5] of the same compound?
Answer: > 46 µM (inactive)

Question: What about the outcome [7] of the same compound?
Answer: inactive

Question: With `NS(=O)(=O)c1cccc2c1c([N+](=O)[O-])cc1nc(O)c(O)nc12` as the compound, how does the activity change, negative = inhibition [1, 9] read?
Answer: 7.91% (inactive)

Question: What about the Potency [2] of the same compound?
Answer: 25.1 µM (active) and inactive

Question: What about the activity, negative = inhibition [4, 9] of the same compound?
Answer: -3.69% (inactive)

Question: What about the Potency [6] of the same compound?
Answer: > 46 µM (inactive)

Question: What about the Potency [5] of the same compound?
Answer: > 46 µM (inactive)

Question: And the outcome [7]?
Answer: inactive

Question: What does the source list for `O=C(O)c1cc(=O)cc(C(=O)O)[nH]1`?
Answer: activity change, negative = inhibition [1, 9]: -11.2% (inactive); Potency [2]: inactive; activity, negative = inhibition [4, 9]: 10.8% (inactive); Potency [6]: > 46 µM (inactive); Potency [5]: > 46 µM (inactive); outcome [7]: inactive

Question: Which activity change, negative = inhibition [1, 9] does the source give for `Nc1ncnc2c1c(-c1ccc(Oc3ccccc3)cc1)cn2C1CCCC1` here?
Answer: -103% (active)

Question: What about the Potency [2] of the same compound?
Answer: 15.8 µM (active)

Question: What about the activity, negative = inhibition [4, 9] of the same compound?
Answer: -13.6% (inactive)

Question: And the Potency [6]?
Answer: > 46 µM (inactive)

Question: And the Potency [5]?
Answer: > 46 µM (inactive)

Question: What about the outcome [7] of the same compound?
Answer: inactive

Question: What does the source list for `O=C(O)Cc1ccc(O)c(O)c1`?
Answer: activity change, negative = inhibition [1, 9]: -7.22% (inactive); Potency [2]: inactive; activity, negative = inhibition [4, 9]: 18.6% (inactive); Potency [6]: > 46 µM (inactive); Potency [5]: > 46 µM (inactive); outcome [7]: inactive

Question: With `CCCCCCCCCCCCCCSCC(=O)O` as the compound, how does the activity change, negative = inhibition [1, 9] read?
Answer: -3.84% (inactive)

Question: What about the Potency [2] of the same compound?
Answer: inactive

Question: What about the activity, negative = inhibition [4, 9] of the same compound?
Answer: -3.53% (inactive)

Question: And the Potency [6]?
Answer: > 46 µM (inactive)

Question: What about the Potency [5] of the same compound?
Answer: > 46 µM (inactive)

Question: What about the outcome [7] of the same compound?
Answer: inactive

Question: What does the source list for `Cn1c(=O)c2[nH]c(C3CCCC3)nc2n(C)c1=O`?
Answer: activity change, negative = inhibition [1, 9]: 0.66% (inactive); Potency [2]: 12.6 µM (active); activity change, negative = inhibition [3, 9]: 3.19% (inactive); Potency [5]: > 46 µM (inactive)
